In PubChem BioAssay (EPA / NIEHS):
Records with an inconclusive call do not appear. Activity calls are given as the source filed them. How the source made its calls, unless noted: active means hit-call score of the fitted dose curve at least 0.9, where 1 is the maximum; inactive means score below 0.9.

Experiments:
[1] = read-out: succinate dehydrogenase complex iron sulfur subunit B (SDHB), SDHB (gene 6390); test: LTEA_HepaRG_SDHB: Life Technologies and Expression Analysis (LTEA) Assay for succinate dehydrogenase complex iron sulfur subunit B (SDHB) using HepaRG (AID 2283528); conditions: mRNA level, 48 h; actives raise or lower the signal
Method in brief: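 HepaRG cells (~100,000/well, plated 48 h) exposed in duplicate for 48 h in serum-free induction medium to 8-point half-log series from 100 uM in 0.5% DMSO; mRNA by qRT-PCR normalised to ACTB, GAPDH, POLR2A; bidirectional fit versus DMSO.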

[2] = read-out: Signal transducer and activator of transcription 3 (Homo sapiens) (UniProt P40763); test: LTEA_HepaRG_STAT3: Life Technologies and Expression Analysis (LTEA) Assay for Signal transducer and activator of transcription (STAT3) using HepaRG (AID 2283529); conditions: mRNA level, 48 h; actives raise or lower the signal
Method in brief: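 Differentiated HepaRG cells, serum-free induction medium, dosed 48 h in duplicate, 8 half-log concentrations from 100 uM in 0.5% DMSO. STAT3 mRNA by qRT-PCR, normalised to ACTB, GAPDH, POLR2A; bidirectional fit versus DMSO.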

[3] = read-out: solute carrier (SLCO1B1), SLCO1B1 (gene 10599); test: LTEA_HepaRG_SLCO1B1: Life Technologies and Expression Analysis (LTEA) Assay for solute carrier (SLCO1B1) using HepaRG (AID 2283530); conditions: mRNA level, 48 h; actives raise or lower the signal
Method in brief: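 Differentiated human HepaRG cells, plated 48 h, switched to serum-free induction medium and exposed in duplicate for 48 h to 8 half-log concentrations (top 100 uM) in 0.5% DMSO. SLCO1B1 mRNA by TaqMan qRT-PCR, normalized to ACTB/GAPDH/POLR2A.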

[4] = read-out: sulfotransferase 2A1 (SULT2A1), SULT2A1 (gene 6822); test: LTEA_HepaRG_SULT2A1: Life Technologies and Expression Analysis (LTEA) Assay for sulfotransferase 2A1 (SULT2A1) using HepaRG (AID 2283531); conditions: mRNA level, 48 h; actives raise or lower the signal
Method in brief: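 Differentiated human HepaRG cells in serum-free induction medium were exposed for 48 h to eight half-log concentrations (top 100 uM, 0.5% DMSO). SULT2A1 mRNA was measured by qRT-PCR, normalized to ACTB, GAPDH and POLR2A, and fitted bidirectionally against DMSO.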

[5] = read-out: Transforming Growth Factor (TGFA), TGFA (gene 7039); test: LTEA_HepaRG_TGFA: Life Technologies and Expression Analysis (LTEA) Assay for Transforming Growth Factor (TGFA) using HepaRG (AID 2283532); conditions: mRNA level, 48 h; actives raise or lower the signal
Method in brief: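 Differentiated HepaRG cells exposed 48 hours in serum-free induction medium, 0.5% DMSO vehicle, 8-point half-log series from 100 uM, in duplicate. TGFA mRNA by TaqMan qRT-PCR, normalised to ACTB, GAPDH, POLR2A; bidirectional fit versus DMSO.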

[6] = read-out: Transforming Growth Factor (TGFB1), TGFB1 (gene 7040); test: LTEA_HepaRG_TGFB1: Life Technologies and Expression Analysis (LTEA) Assay for Transforming Growth Factor (TGFB1) Transporter using HepaRG (AID 2283533); conditions: mRNA level, 48 h; actives raise or lower the signal
Method in brief: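 Differentiated human HepaRG cells in serum-free induction medium were exposed in duplicate for 48 h to eight concentrations (top 100 uM, half-log steps, 0.5% DMSO). TGFB1 mRNA was quantified by qRT-PCR, normalized to ACTB, GAPDH, POLR2A, and fitted bidirectionally against DMSO.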

TIMP1, TIMP1 (gene 7076) = test: LTEA_HepaRG_TIMP1: Life Technologies and Expression Analysis (LTEA) Assay for TIMP1 using HepaRG (AID 2283534); conditions: mRNA level, 48 h; actives raise or lower the signal;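 further: TaqMan qRT-PCR signal normalized to ACTB GAPDH and POLR2A housekeeping genes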
Method in brief: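 Differentiated human HepaRG cells in serum-free induction medium were exposed 48 h to chemicals (8 half-log concentrations, top 100 uM, 0.5% DMSO). TIMP1 mRNA was quantified by TaqMan qRT-PCR, normalized to ACTB/GAPDH/POLR2A; bidirectional fit versus DMSO.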

[7] = read-out: Thyroid Hormone Responsive (THRSP), THRSP (gene 7069); test: LTEA_HepaRG_THRSP: Life Technologies and Expression Analysis (LTEA) Assay for Thyroid Hormone Responsive (THRSP) using HepaRG (AID 2283536); conditions: mRNA level, 48 h; actives raise or lower the signal
Method in brief: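 Differentiated HepaRG cells treated 48 h in serum-free induction medium with 8 half-log concentrations up to 100 uM (0.5% DMSO), duplicates. THRSP mRNA by TaqMan qRT-PCR normalised to ACTB, GAPDH, POLR2A; bidirectional fit versus DMSO.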

[8] = read-out: Cellular tumor antigen p53 (Homo sapiens) (UniProt P04637); test: LTEA_HepaRG_TP53: Life Technologies and Expression Analysis (LTEA) Assay for Tumor Protein P53 (TP53) using HepaRG (AID 2283537); conditions: mRNA level, 48 h; actives raise or lower the signal
Method in brief: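 Differentiated HepaRG cells in serum-free induction medium exposed 48 h in duplicate to 8 half-log concentrations, top 100 uM, 0.5% DMSO. TP53 mRNA by TaqMan qRT-PCR (Fluidigm), normalized to ACTB, GAPDH, POLR2A; fitted bidirectionally versus DMSO.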

[9] = read-out: UDP glucuronosyltransferase (UGT1A1), UGT1A1 (gene 54658); test: LTEA_HepaRG_UGT1A1: Life Technologies and Expression Analysis (LTEA) Assay for UDP glucuronosyltransferase (UGT1A1) using HepaRG (AID 2283538); conditions: mRNA level, 48 h; actives raise or lower the signal
Method in brief: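 Readout is UGT1A1 transcript level by qRT-PCR, normalized to three housekeeping genes, after 48 h chemical treatment of HepaRG cells. Concentrations ran from 100 uM down in half-log steps with 0.5% DMSO, and gain or loss relative to DMSO was fitted.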

[10] = read-out: UDP glucuronosyltransferase (UGT1A6), UGT1A6 (gene 54578); test: LTEA_HepaRG_UGT1A6: Life Technologies and Expression Analysis (LTEA) Assay for UDP glucuronosyltransferase (UGT1A6) using HepaRG (AID 2283539); conditions: mRNA level, 48 h; actives raise or lower the signal
Method in brief: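 Human HepaRG cells were dosed for 48 h in serum-free induction medium with 0.5% DMSO vehicle, eight-point half-log series from 100 uM, in duplicate. UGT1A6 mRNA was measured by qRT-PCR, normalized to ACTB, GAPDH, POLR2A, and fitted bidirectionally against DMSO.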

[11] = read-out: X-box binding protein 1 (XBP1), XBP1 (gene 7494); test: LTEA_HepaRG_XBP1: Life Technologies and Expression Analysis (LTEA) Assay for X-box binding protein 1 (XBP1) using HepaRG (AID 2283540); conditions: mRNA level, 48 h; actives raise or lower the signal
Method in brief: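 Differentiated human HepaRG cells in serum-free induction medium were exposed in duplicate for 48 h to eight half-log concentrations up to 100 uM in 0.5% DMSO. XBP1 mRNA was quantified by qRT-PCR, normalised to ACTB, GAPDH and POLR2A, with bidirectional fitting against DMSO.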

[12] = LTEA_HepaRG_LDH_cytotoxicity: Cytotoxicity Assessment in the Life Technologies and Expression Analysis (LTEA) Assay (AID 2283563; active means hit-call score of the fitted dose curve at least 0.9, where 1 is the maximum;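 on AC50: LDH activity released into spent culture medium as a marker of cell death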)
Method in brief: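 Differentiated human HepaRG cells, plated 48 h beforehand, were switched to serum-free induction medium and exposed for 48 h to eight half-log concentrations (top 100 uM) in 0.5% DMSO. LDH was measured in spent medium; activity was fitted relative to DMSO vehicle.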

[13] = ATG_XTT_Cytotoxicity: Cytotoxicity Assessment in the Attagene TRANS-FACTORIAL HepG2 Assay (AID 2283584; active means hit-call score of the fitted dose curve at least 0.9, where 1 is the maximum;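 on AC50: cells exposed to compound for 24 h before reading; active means loss of viability signal versus DMSO baseline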)
Method in brief: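 HepG2 human liver cells, transiently transfected with multiple GAL4-UAS reporter units, were dosed and read at 24 h by XTT as cell number. Loss of signal was fitted relative to DMSO negative control baseline.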

[14] = TOX21_p53_BLA_p2_viability: Viability Assessment in the Tox21 HCT-116 p53 Agonism Beta-lactamase Assay, Phase 2 (AID 2283591; active means hit-call score of the fitted dose curve at least 0.9, where 1 is the maximum;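 further: compound exposure lasted 16 h at 37 °C; actives lower the ATP signal meaning cytotoxicity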)
Method in brief: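 HCT116 p53-bla cells, 4000/well, dosed after 5 h plating (217-fold dilution of DMSO stocks) and incubated 16 h at 37C. Viability taken as cellular ATP by CellTiter-Glo luminescence after 30 min RT; signal loss marks cytotoxicity.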

[15] = biological target: Cellular tumor antigen p53 (Homo sapiens) (UniProt P04637); test: TOX21_p53_BLA_p2_ratio: Tox21 HCT-116 p53 Agonism Beta-lactamase Assay, Ratio, Phase 2 (AID 2283592; active means hit-call score of the fitted dose curve at least 0.9, where 1 is the maximum)
Method in brief: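 HCT116 cells carrying a p53-responsive beta-lactamase reporter were plated, incubated 5 h at 37C, then dosed with compounds in DMSO (217-fold dilution) for 16 h. CCF4-AM substrate was added for 2 h at room temperature; the 460/530 nm emission ratio gave gain-of-signal activity relative to DMSO.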

[16] = TOX21_p53_BLA_p3_viability: Viability Assessment in the Tox21 HCT-116 p53 Agonism Beta-lactamase Assay, Phase 3 (AID 2283593; active means hit-call score of the fitted dose curve at least 0.9, where 1 is the maximum;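 further: cells exposed to compound for 16 h before reading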)
Method in brief: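 HCT116 cells, 4000/well, dosed 5 h after plating by pin transfer (217-fold dilution from DMSO stock) and incubated 16 h at 37C, 5% CO2. Viability read as ATP luminescence with CellTiter-Glo after 30 min at room temperature.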

[17] = biological target: Cellular tumor antigen p53 (Homo sapiens) (UniProt P04637); test: TOX21_p53_BLA_p3_ratio: Tox21 HCT-116 p53 Agonism Beta-lactamase Assay, Ratio, Phase 3 (AID 2283596; active means hit-call score of the fitted dose curve at least 0.9, where 1 is the maximum)
Method in brief: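 HCT116 p53-bla cells (4000/well) given compound in DMSO (217-fold dilution) after 5 h, incubated 16 h at 37C. CCF4-AM substrate 2 h at room temperature; 460/530 nm emission ratio, gain fitted against DMSO.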

[18] = TOX21_p53_BLA_p4_viability: Viability Assessment in the Tox21 HCT-116 p53 Agonism Beta-lactamase Assay, Phase 4 (AID 2283597; active means hit-call score of the fitted dose curve at least 0.9, where 1 is the maximum;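 further: hits lower the luminescence signal meaning cytotoxicity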)
Method in brief: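 HCT116 p53-bla cells (4000/well) rested 5 h at 37C, then received compounds in DMSO (217-fold dilution) for 16 h at 37C, 5% CO2. CellTiter-Glo was added after the CCF4-AM read, and luminescence was read after 30 min at room temperature.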

[19] = read-out: Tumor necrosis factor receptor 1 (TNFRSF1A), TNFRSF1A (gene 7132); test: LTEA_HepaRG_TNFRSF1A: Life Technologies and Expression Analysis (LTEA) Assay for Tumor necrosis factor receptor 1 (TNFRSF1A) using HepaRG (AID 2283535); conditions: mRNA level, 48 h; actives raise or lower the signal
Method in brief: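 Differentiated human HepaRG cells were exposed in duplicate for 48 h in serum-free induction medium to eight concentrations (top 100 uM, half-log steps, 0.5% DMSO). TNFRSF1A mRNA was quantified by qRT-PCR, normalized to ACTB, GAPDH and POLR2A, then fitted bidirectionally against DMSO.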

Measured: AC50

Chain of Cellular tumor antigen p53 (Homo sapiens) (P04637 whole entry, looked up): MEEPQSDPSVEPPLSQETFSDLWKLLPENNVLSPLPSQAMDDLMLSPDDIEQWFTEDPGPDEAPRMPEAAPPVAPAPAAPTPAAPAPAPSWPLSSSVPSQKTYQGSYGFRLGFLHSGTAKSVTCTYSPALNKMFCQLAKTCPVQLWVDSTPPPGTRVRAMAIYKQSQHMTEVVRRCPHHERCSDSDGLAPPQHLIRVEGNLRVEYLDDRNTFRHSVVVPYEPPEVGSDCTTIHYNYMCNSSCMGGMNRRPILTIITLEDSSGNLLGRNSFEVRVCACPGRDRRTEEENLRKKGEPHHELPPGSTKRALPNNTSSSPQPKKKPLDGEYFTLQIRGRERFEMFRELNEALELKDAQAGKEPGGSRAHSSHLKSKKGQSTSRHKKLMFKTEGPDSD
Chain of Signal transducer and activator of transcription 3 (Homo sapiens) (P40763 whole entry, looked up): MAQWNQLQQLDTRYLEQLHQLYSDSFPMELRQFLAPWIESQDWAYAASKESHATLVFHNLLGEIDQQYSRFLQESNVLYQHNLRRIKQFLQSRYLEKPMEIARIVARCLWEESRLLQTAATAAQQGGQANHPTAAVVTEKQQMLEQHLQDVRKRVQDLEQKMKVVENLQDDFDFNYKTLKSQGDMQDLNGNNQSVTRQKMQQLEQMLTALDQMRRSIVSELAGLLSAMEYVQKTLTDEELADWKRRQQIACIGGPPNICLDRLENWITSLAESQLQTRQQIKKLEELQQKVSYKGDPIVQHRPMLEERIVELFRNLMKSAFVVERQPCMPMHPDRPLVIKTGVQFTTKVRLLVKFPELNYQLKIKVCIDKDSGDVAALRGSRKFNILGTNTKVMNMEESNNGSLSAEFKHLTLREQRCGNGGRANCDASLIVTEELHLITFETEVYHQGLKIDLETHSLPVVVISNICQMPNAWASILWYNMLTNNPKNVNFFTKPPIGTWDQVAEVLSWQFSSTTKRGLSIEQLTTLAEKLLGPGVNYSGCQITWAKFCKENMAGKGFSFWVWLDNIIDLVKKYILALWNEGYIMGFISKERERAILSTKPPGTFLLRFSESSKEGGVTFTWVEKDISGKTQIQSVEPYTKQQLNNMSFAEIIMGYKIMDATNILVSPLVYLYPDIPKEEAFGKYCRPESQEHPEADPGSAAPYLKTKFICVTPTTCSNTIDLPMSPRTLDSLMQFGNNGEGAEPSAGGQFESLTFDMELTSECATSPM

COC(=O)[C@H]1[C@H]2C[C@@H]3c4[nH]c5cc(OC)ccc5c4CCN3C[C@H]2C[C@@H](OC(=O)c2cc(OC)c(OC)c(OC)c2)[C@@H]1OC
active: [3] 59 µM | [4] 62.8 µM | [7] 28.3 µM | [9] 66.1 µM | [10] 55.3 µM | [11] 42.2 µM | [12] 30.3 µM
not listed: [19]
inactive: all other assays above

NCCOCCOCCN
not listed: [19]
inactive: all other assays above

CCN(CC)CCOc1ccc(C(=C(Cl)c2ccccc2)c2ccccc2)cc1
inactive: TIMP1, TIMP1 (gene 7076) | [19] | [7] | [11]
active: [1] 78.1 µM | [2] 78.6 µM | [3] 13.3 µM | [4] 79.3 µM | [5] 42 µM | [6] 42 µM | [9] 80.1 µM | [10] 56.6 µM | [12] 62.5 µM | [13] 28 µM [middle of 5 runs]

CCCCC(CC)CO (stereo not given)
not listed: [14] | [18] | [19]
inactive: all other assays above

CCCCCCCC(=O)OC
not listed: [19]
inactive: all other assays above

Cc1cc(SC2=C(O)C[C@@](CCc3ccc(N)cc3)(C(C)C)OC2=O)c(C(C)(C)C)cc1CO
active: [4] 9.92 µM | [9] 1.38 µM
not listed: [13] | [16] | [19]
inactive: all other assays above

COc1ccc(C(=O)Nc2nc3ccccc3c(NCc3ccccc3)c2C#N)cc1
active: [3] 16.3 µM | [4] 21.2 µM | [6] 7.58 µM | [7] 13.6 µM | [9] 3.8 µM | [15] 60.1 µM
not listed: [11] | [13] | [14] | [16] | [19]
inactive: all other assays above
